# Results published in the OligoGym collection.
# Target: SNCG
# Test: pooled miR-30 sensor sort-seq; sequence = guide strand
# Settings: shRNA
# Also: reference of the scale not given here.
row,Sequence,sensor-assay potency score (higher = more potent)
1,TTGCGCACCACCCCGGAGGTGA,-1.19
2,ACAACATTCTCCTTGGTCTTGG,-0.611
3,TACAACATTCTCCTTGGTCTTG,-0.826
4,TTCTCCTTGGTCTTGGCTCCCA,-0.654
5,TGGTCTTTTCCACCGCACCCAC,-1.77
6,TTTGGATGCCACACCCTCCTGT,-0.0802
7,TGGTCTTCTCAGCTGCTTCCGT,-1.23

# Target: SNN
# Test: as above
# Settings: shRNA
row,Sequence,sensor-assay potency score (higher = more potent)
1,TTTCTCTCCACGCACGGTCCCT,-1.1
2,ATGACGATGACTGTGACCACGC,-0.588
3,AATGAGGATGACGATGACTGTG,-0.905
4,TCAGCTTGGCCTTTCTCTCCAC,-0.343
5,TTACAGTAGTAGCTCCATCAAA,-1.39
6,TGACTGGCTGATGCGCTGCAGC,-1.74
7,TTGGCCTTTCTCTCCACGCACG,-1.27
8,TCCTCGTCCTCTGACTGGCTGA,-1.43
9,TCCTCTGACTGGCTGATGCGCT,-1.54
10,TTGGGAGTCATCAGCTTGGCCT,-0.835
11,TCTCCTCGTCCTCTGACTGGCT,-0.606
12,TTCTCTCCACGCACGGTCCCTT,-1.08
